Results reported in PubChem BioAssay AID743311 (Broad Institute, 2014).
Potency and affinity values are given separately. Activity calls are given as the source filed them. Entries that show only a call come without a potency. How the calls were made is not given here.

Assay: toxicity to HepG2 liver cells – cell-based, plate reader, dry powder, set 6, cytotoxicity control, dose response (AID 743311)

| Compound | outcome |
| --- | --- |
| CCCc1nc2ccccc2n1CCOc1ccccc1 | inactive |
| CCc1nc2ccccc2n1CCOc1ccccc1 | inactive |
| Cc1ccc(OCCn2cnc3cc(C)c(C)cc32)cc1 | inactive |
| CSc1nc2ccccc2n1CCOc1ccc(C)cc1 | inactive |
| FC(F)(F)c1cccc(OCCn2cnc3ccccc32)c1 | inactive |
| COCc1nc2ccccc2n1CCOc1ccc(C(C)(C)C)cc1 | inactive |
| OCc1nc2ccccc2n1CCOc1ccccc1 | inactive |
| Cc1ccc(C(C)C)c(OCCn2c(=O)[nH]c3ccccc32)c1 | inactive |
| Cc1ccc(C(C)C)c(OCCn2c(=S)[nH]c3ccccc32)c1 | inactive |
| COc1ccccc1OCCn1c(=S)[nH]c2ccccc21 | inactive |
| Cc1ccc(OCCn2cnc3ccccc32)c(C)c1 | inactive |
| COc1cccc(OCCn2cnc3ccccc32)c1 | inactive |
| Cc1ccc2c(c1)[nH]c(=S)n2CCOc1ccccc1 | inactive |
| CC(C)c1ccccc1NCCn1c(=S)[nH]c2ccccc21 | inactive |
| CCCCc1nc2ccccc2n1CCOc1ccccc1 | inactive |
| Fc1ccc(OCCn2c(=S)[nH]c3ccccc32)cc1 | inactive |
| COc1ccc(OCCn2cnc3ccccc32)cc1 | inactive |
| CS(=O)(=O)c1ccc(OCCn2cnc3ccccc32)cc1 | inactive |
| CSc1nc2ccccc2n1CCOc1cc(C)ccc1C(C)C | inactive |
| CC(C)Oc1ccc(OCCn2cnc3ccccc32)cc1 | inactive |
